Screens from PubChem.
A340 absorber – compound absorbs light at 340 nm; compound absorbance at 340 nm, fold over control; 65,000 tested, under 10 active; fold change at 10 µM;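 active means at 10 µM dose, initial 340 nm absorbance at least 2 fold that of control wells; inactive means change under 2 fold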;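 further: initial absorbance extrapolated from kinetic A340 decline of NADH oxidation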
PMK inhibit – inhibitors of Streptococcus pneumoniae phosphomevalonate kinase | purified PMK, PK/LDH-coupled NADH absorbance 340 nm | inhibition, % at 10 µM | AID 539 | hit rate 0.49% among 65,000;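 active means top-ranked compounds by inhibition in the single 10 µM screen, taking a fixed number of the strongest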
NADH enzymes – inhibitors of enzymes used to reach an NAD/NADH endpoint | IC50, µM (highest dose often 10 µM) | hit rate 0.02% among 65,000 | coupled PK/LDH NADH assays, four targets;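 active means single-dose screening hits from any of four coupled enzyme assays that gave an IC50 when retested across doses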;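 further: the DPM-DC format reads NADH fluorescence rather than 340 nm absorbance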
Spn DPM-DC inh – inhibitors of Streptococcus pneumoniae diphosphomevalonate decarboxylase | calls only at 10 µM | purified DPM-DC, PK/LDH coupled NADH fluorescence | hit rate 0.49% among 65,000;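 active means the 320 compounds with the highest percent inhibition in the single-dose primary screen, excluding strongly autofluorescent ones, cut at about 32% in these data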;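 further: kinetic rate of NADH fluorescence loss reporting ADP formed by the decarboxylase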
Spn MK inh – S. pneumoniae mevalonate kinase inhibition. purified MK, PK/LDH-coupled NADH absorbance 340 nm. inhibition, % at 10 µM. hit rate 0.48% among 65,000. AID 555;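 active means ranked among the strongest by inhibition in the single 10 µM screen, a fixed top-ranked set picked for dose follow-up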
Fluor 339 460 – intrinsic fluorescence of library compounds, ex339/em460 – biochemical, MLSMR library, data from DPM-DC assay, artefact control, profiling panel; compound autofluorescence, ex339/em460 nm, NADH buffer; active compounds read high; 1 = no-compound wells, NADH background; fluorescence fold increase at 10 µM; hit rate 5.5% among 65,000;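 active means at 10 µM, mean starting fluorescence two-fold or more over control wells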;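 further: signal is the first read of a kinetic run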
Numbers stand for hits; . = inactive; / = not tested or not shown; + = active, no number; ! = not confirmed by another sample. Rows were chosen to be rich in hits. Some 6.8% of all compounds tested hit in one or more screens of this group.

SMILES | A340 absorber | PMK inhibit | NADH enzymes | Spn DPM-DC inh | Spn MK inh | Fluor 339 460
O=C(CN(CC1CCCO1)C(=O)CCC(=O)Nc1nccs1)NCc1ccc2c(c1)OCO2 (centres undefined) | . | . | . | . | . | .
O=C1CSC(c2cn(-c3ccccc3)nc2-c2cc3ccccc3oc2=O)N1Cc1ccco1 (centres undefined) | . | . | . | / | . | 5
O=C(COc1ccccc1Cl)N1CCN(c2ncccn2)CC1 | . | . | . | . | . | .
COc1ccc(CN(C(=O)c2snc(C(N)=O)c2N)C(C(=O)NC(C)(C)C)c2ccco2)cc1 (centres undefined) | . | . | . | . | . | 2.3
CCCn1c(Nc2nc3ccccc3n2C)nc2ccccc21 | . | . | . | . | . | 2.13
O=C(Oc1cccc(-n2cnnn2)c1)c1sc2ccccc2c1Cl | . | . | . | . | . | .
Cc1ccc(S(=O)(=O)C2(C(=O)NCc3ccc4c(c3)OCO4)CC2)cc1 | . | . | . | . | . | .
CCC1c2ccc(C)n2CCN1C(=O)Nc1cc(Cl)ccc1OC (centres undefined) | . | . | . | . | . | .
CCOc1ccc2[nH]c(=O)c(CN(Cc3ccc(F)cc3)C(=O)c3ccco3)cc2c1 | . | . | . | . | . | .
CCN1CCN(CCCNC(=O)c2cc3sccc3n2CC)CC1 | . | . | . | . | . | .
COc1ccc2c(c1OC)C(=O)OC2C1c2c(cc3c(c2OC)OCO3)CCN1C (centres undefined) | . | 26! | . | . | . | .
COc1ccc(CNc2oc(COc3ccccc3)nc2C#N)cc1 | . | . | . | . | . | .
c1ccc(Cn2nnc3c(N4CCc5ccccc54)ncnc32)cc1 | . | . | . | / | . | 4.3
COc1ccc(C(=O)Nc2nccs2)cc1OC | . | . | . | . | . | .
CCC(C)n1c(-c2cccs2)nc2nc3ccccc3nc21 (centres undefined) | . | . | . | / | . | 3.94
O=C(Nc1ccc2c(c1)OCCO2)c1ccc2nccnc2c1 | . | . | . | . | . | .
COc1ccc(NC(=O)NCCCN2CCCC2=O)cc1 | . | . | . | . | . | .
O=C1CC(c2ccccc2)CC(O)=C1C=NCC1CCCO1 (centres undefined) | . | 38.0 | . | . | . | .
Cc1ccc(-c2c(C)c(-c3ccc(F)cc3)nc(N)c2C#N)o1 | . | . | . | . | . | 3
O=C(OCC(=O)N1CCOCC1)c1ccc[nH]c1=O | . | . | . | . | . | .
Cc1ccc(C)n1-c1ccc(N2CCOCC2)nc1 | . | . | . | / | . | 3.7
CCOC(=O)N1CCN(C(=O)c2cn(CCOC)c(=O)c3c2c2ccccc2n3C)CC1 | . | . | . | / | . | 4.33
CC1(CCc2ccc3c(c2)OCO3)NC(=O)c2ccccc2N1 (centres undefined) | . | . | . | / | . | 3.8
COc1ccc(Br)cc1CNC(=O)C1CCCN(c2nc3ccccc3o2)C1 (centres undefined) | . | . | . | . | . | .
CCOc1ccc(S(=O)(=O)NCCC(=O)NC2=NCCS2)cc1 | . | . | . | . | . | .
SMILES | A340 absorber | PMK inhibit | NADH enzymes | Spn DPM-DC inh | Spn MK inh | Fluor 339 460
COCCCn1c(=N)c(C(=O)NCc2ccc3c(c2)OCO3)cc2c(=O)n3ccccc3nc21 | . | . | . | . | . | .
COc1ccccc1NS(=O)(=O)c1cccc2cccnc12 | . | . | . | . | 51 | .
Brc1c(CSc2nc3ccccc3o2)nc2ncccn12 | . | . | . | / | . | 5
CN1CCN(S(=O)(=O)c2cccc(C(=O)NC3CCCc4ccccc43)c2)CC1 (centres undefined) | . | . | . | . | . | .
CC1CN(c2cc3nccnc3cc2F)CC(C)O1 (centres undefined) | . | . | . | . | . | .
COc1cccc(N2CCN(Cc3nc(N)nc(N4CCCc5ccccc54)n3)CC2)c1 | . | . | . | . | . | .
CCOC(=O)c1cc2c(=O)n3ccccc3nc2n(Cc2ccco2)c1=NC(=O)c1cccnc1 | . | . | . | / | . | 2.25
CCOC(=O)c1nc2sc(C)c(C)c2c(=O)[nH]1 | . | . | . | / | . | 3.68
COc1ccc2c(c1OC)CN(C)CCc1cc3c(cc1C(O)C2)OCO3 (centres undefined) | . | 25.0 | . | . | . | .
COCC(=O)NCCc1nc(-c2ccccc2)cs1 | . | . | . | . | . | .
COC(=O)c1ccccc1S(=O)(=O)N(Cc1ccco1)Cc1cc2cc(OC)ccc2[nH]c1=O | . | . | . | . | . | 2.1
Cc1c(C(=O)N2CCN(c3ccc(C(F)(F)F)cn3)CC2)oc2ccccc12 | . | . | . | . | . | .
CCOc1ccc(-c2nnc(-c3snc(-c4ccc(F)cc4)c3N=CN(C)C)o2)cc1 | . | . | . | / | . | 3.8
CN1C(=O)c2ccc(C(=O)NCc3ccccc3)cc2C1=O | . | . | . | . | . | .
CC1Cc2ccccc2C(=O)N1 (centres undefined) | . | . | . | . | . | .
CCCSc1nc(N2CCCC2)c2c(c1C#N)CC(C)(C)OC2 | . | . | . | . | . | .
CS(=O)(=O)N(CC(=O)N1CCN(c2ccccc2)CC1)C1CCCCC1 | . | 36.0 | . | . | . | .
O=c1cc(O)c2c(=O)[nH]c(=O)n(-c3ccccc3)c2[nH]1 | . | 25.0 | . | . | . | .
CCOCCCNc1ncnc2c1[nH]c1ccccc12 | . | . | . | . | . | .
CCCN(CCC)CCCNC(=O)c1cc2c(=O)n(C)c3ccccc3c2n1C | . | . | . | . | . | .
COC(=O)CCC(=O)CN | . | . | . | . | . | .
Cc1cc(-c2ccccc2)nc2cc(C(N)=O)nn12 | . | . | . | + | . | 2
CN1CCN(C(c2ccc(F)cc2)c2nnnn2Cc2cccs2)CC1 (centres undefined) | . | . | . | . | . | .
C=CCn1c(=N)n(CC(=O)OCC)c2ccccc21 | . | . | . | . | . | .
COc1ccc(C)cc1NC(=O)c1cc2cc3ccc(C)cc3nc2o1 | . | . | . | / | . | 3.99
SMILES | A340 absorber | PMK inhibit | NADH enzymes | Spn DPM-DC inh | Spn MK inh | Fluor 339 460
O=c1cc(-c2ccc3c(c2)OCO3)oc2ccccc12 | . | . | . | / | . | 3.6
CS(=O)(=O)NCCSCc1ccco1 | . | . | . | . | . | .
COCCNc1oc(-c2ccccc2Cl)nc1C#N | . | . | . | . | . | .
CCn1cc(C(=O)NC2CCCCC2C)c(=O)c2ccc(C)nc21 (centres undefined) | . | . | . | . | . | .
COc1cc2c(cc1OC)-c1cc(OCc3cccnc3)nc(=O)n1CC2 | . | . | . | / | . | 2.92
O=S(=O)(c1ccc(F)c2ccccc12)N1CCCCC1 | . | . | . | . | . | .
COCCn1cc(C(=O)N2CCN(C)CC2)c2c3ccccc3n(C)c2c1=O | . | . | . | / | . | 4.61
O=C1CSC(c2cn(-c3ccccc3)nc2-c2ccc3c(c2)OCCO3)N1CCN1CCOCC1 (centres undefined) | . | . | . | . | . | .
O=C(CN1C2=NCCN2c2ccccc21)C12CC3CC(CC(C3)C1)C2 | . | . | . | . | . | .
O=C(c1ccccc1)c1coc2ccc(O)c(CN3CCOCC3)c12 | . | . | . | . | . | .
Cc1ccc(-c2nc(CN(C)C)cc(CN(C)C)c2O)cc1 | . | . | . | / | . | 3.82
